# From PubChem BioAssay (NCATS)
# Results filed as inconclusive are left out. Where a call stands in place of a potency, no number is given. Activity calls are given as the source filed them. Unless noted, the call rests on the fitted dose curve; in most records, active means well fitted curve in the direction sought with a large enough effect; inconclusive means small, poorly fitted or top-dose-only effect, or another doubt; inactive means no such curve, though single readings can be large; an effect the other way counts as inactive or inconclusive.
# Key:
# [1] = test system: Zika virus NS2B-NS3 protease (linked construct); test: Primary screen NINDS Rhodamine qHTS for Zika virus inhibitors (AID 1347160); further: nearly all actives have a fitted effect of over 55% in size
# Outline: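 Kinetic fluorescence (Ex 480 nm, Em 540 nm) over 15 min with 1.5 microM Rhodamine110 peptide and 25 nM linked protease.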
# [2] = target: Calcium and integrin-binding protein 1 (Homo sapiens) (UniProt Q99828); test: Primary qHTS for Identification of Calcium Integrin Binding Protein 1 (CIB1) Competitor (AID 1508620);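 further: GST tagged CIB1 binding a fluorescein labelled alphaIIb integrin peptide tracer; top concentration of the series differs between compounds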
# Outline: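 Fluorescence polarization competition: GST-tagged CIB1 (1 uM final) preincubated with compound 15 min at room temperature, then FITC-labelled alphaIIb peptide (100 nM final) added. After 15 min at room temperature, polarization read at Ex 480/Em 540.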
# [3] = target: Glutathione peroxidase 1 (Homo sapiens) (UniProt P07203); test: Primary qHTS Assay for Inhibitors of Recombinant Selenoprotein Glutathione Peroxidase 1 (GPX1) (AID 1845191); further: nearly all actives have a fitted effect of over 65% in size
# Outline: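 GR-coupled assay: compounds preincubated 30 min at room temperature with GPX1, then reaction started with CHP; final 10 nM GPX1, 1 mM GSH, 0.5 mM CHP, 0.5 mM NADPH, 100 nM GR, 0.01% BSA, pH 7.5 Tris buffer. NADPH fluorescence (340/450 nm) read at 0 and 15 min.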
# [4] = target: Phospholipid hydroperoxide glutathione peroxidase GPX4 (Homo sapiens) (UniProt P36969); test: Primary qHTS Assay for Inhibitors of Recombinant Selenoprotein Glutathione Peroxidase 4 (GPX4) (AID 1845192); conditions: outcome: dose series up to 50 µM unless noted; further: nearly all actives have a fitted effect of over 65% in size
# Outline: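 GR-coupled assay: recombinant GPX4 preincubated 30 min with compound at room temperature; final 200 nM GPX4, 1 mM GSH, 0.5 mM cumene hydroperoxide, 0.5 mM NADPH, 100 nM GR, 0.01% BSA, pH 7.5 Tris. NADPH fluorescence (340/450 nm) read at 0 and 15 min.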
# [5] = target: Luciferin 4-monooxygenase (Photinus pyralis) (UniProt P08659); test: Primary firefly luciferase (FLuc) qHTS assay for identification of artifact compounds. (AID 1845220); further: nearly all actives have a fitted effect of over 60% in size
# Outline: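 Enzymatic FLuc inhibition assay: compounds pre-exposed to luciferin/ATP (10 uM each) for 15 min, then purified P. pyralis enzyme at 10 nM added. Read-out: luminescence at 5 min.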
# [6] = test system: Nanoluciferase (engineered Oplophorus gracilirostris luciferase); test: Primary Nanoluciferase (NLuc) qHTS assay for identification of artifact compounds. (AID 1845222);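 further: NLuc secreted into diluted conditioned medium of S16 cells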
# Outline: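 S16 cell supernatant NLuc, 1:55; cpds qHTS; 15 min RT dark; Nano-Glo substrate 1:100, 5 min; luminescence; Hill fit of % inhibition.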
# Es-2 = test: Primary qHTS to identify gynecologic anti-cancer compounds using libraries of approved drugs and bioactive compounds (AID 1345084); conditions: Gynecologic cancer cell panel viability, ATPlite luminescence, 48 h; series mostly up to 57.5 µM; further: nearly all actives have a fitted effect of over 55% in size
# Outline: (§1)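 Five-concentration response, 48 h; readout is ATP-driven luciferase luminescence.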
# HeLa = test: as above; conditions: Gynecologic cancer cell panel viability, ATPlite luminescence, 48 h; series mostly up to 57.5 µM
# Outline: as §1
# Hek293T = test: as above; conditions: Gynecologic cancer cell panel viability, ATPlite luminescence, 48 h, control line for the selectivity index; series mostly up to 57.5 µM
# Outline: as §1
# JEG-3 = test: as above; conditions: Gynecologic cancer cell panel viability, ATPlite luminescence, 48 h; series mostly up to 57.5 µM
# Outline: as §1
# OV90 = test: as above; conditions: Gynecologic cancer cell panel viability, ATPlite luminescence, 48 h; series mostly up to 57.5 µM
# Outline: as §1
# Tov-21-G = test: as above; conditions: Gynecologic cancer cell panel viability, ATPlite luminescence, 48 h; series mostly up to 57.5 µM
# Outline: as §1
# Tov112D = test: as above; conditions: Gynecologic cancer cell panel viability, ATPlite luminescence, 48 h; series mostly up to 57.5 µM
# Outline: as §1
# [7] = Primary qHTS for inhibitors of nuclear receptor binding SET domain protein 2 (NSD2) in an isogenic RCH-ACV NSD2 p.E1099K mutant (9B) (AID 1645876); further: nearly all actives have a fitted effect of over 70% in size; further: potency means the concentration at half of the fitted maximal effect
# [8] = Primary qHTS for inhibitors of nuclear receptor binding SET domain protein 2 (NSD2) in an RCH-ACV wild type WT cells (2C) (AID 1645877); further: nearly all actives have a fitted effect of over 70% in size; further: potency means the concentration at half of the fitted maximal effect
# [9] = qHTS drug screen for cell cycle checkpoint inhibitors in PARPi-resistant BRCA-mutant ovarian cancer cell lines. (AID 1963452; calls by dose curve); conditions: PEO1/OlaR viability, CellTiter-Glo luminescence, 96 h, stronger effect = lower value
# Outline: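 PEO1, PEO4 and PEO1/OlaR ovarian cancer cells, 600 per well, exposed 96 h at 37C to a dilution series. Viability read by CellTiter-Glo luminescence, normalized to DMSO and empty wells; activity summarized as Z-AUC.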
# [10] = Primary redox qHTS assay for identification of artifact compounds. (AID 1845223)
# Outline: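 Amplex Red (25 uM) and HRP (250 mU/mL) in HBSS, with compounds for 15 min, then 250 uM DTT for 30 min, room temperature, dark. Fluorescence 525/598 nm read; normalized to DMSO and 10 uM DA3003; Hill fit.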
# [11] = P-glycoprotein substrates identified in KB-8-5-11 adenocarcinoma cell line, qHTS therapeutic library screen (AID 1346987); further: potency means the concentration at half of the fitted maximal effect; nearly all actives have a fitted effect of over 65% in size
# Outline: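 KB-8-5-11, a colchicine-selected P-gp-overexpressing KB-3-1 subline, was grown without colchicine for the assay. Cells were seeded at 500 cells/well, dosed in concentration-response and incubated 72 h at 37 degree C, 5% CO2. Viability was read by CellTiter-Glo luminescence.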
# [12] = measured here: PEO1 parental Z-AUC
# Calcium and integrin-binding protein 1 (Homo sapiens), sequence (Q99828 whole entry, looked up): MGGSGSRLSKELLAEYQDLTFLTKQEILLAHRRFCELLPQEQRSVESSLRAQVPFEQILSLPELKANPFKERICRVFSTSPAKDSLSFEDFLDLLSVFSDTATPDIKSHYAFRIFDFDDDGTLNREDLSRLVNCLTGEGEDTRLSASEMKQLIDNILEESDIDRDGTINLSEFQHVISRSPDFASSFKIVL
# Glutathione peroxidase 1 (Homo sapiens), sequence (P07203 whole entry, looked up): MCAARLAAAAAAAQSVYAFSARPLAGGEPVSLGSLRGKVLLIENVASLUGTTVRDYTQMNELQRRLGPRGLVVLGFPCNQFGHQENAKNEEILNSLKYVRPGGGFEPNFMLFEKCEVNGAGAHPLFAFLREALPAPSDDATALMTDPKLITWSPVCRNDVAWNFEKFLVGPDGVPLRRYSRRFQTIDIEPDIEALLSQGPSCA
# Phospholipid hydroperoxide glutathione peroxidase GPX4 (Homo sapiens), sequence (P36969 whole entry, looked up): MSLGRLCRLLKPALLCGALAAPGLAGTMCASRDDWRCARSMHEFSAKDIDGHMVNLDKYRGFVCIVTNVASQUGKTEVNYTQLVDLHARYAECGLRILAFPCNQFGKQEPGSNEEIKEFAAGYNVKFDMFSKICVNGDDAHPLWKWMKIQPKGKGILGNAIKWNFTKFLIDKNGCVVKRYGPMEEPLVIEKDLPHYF
compound,measurement,setting,value
CC(CCC1(O)OC2CC3C4CC=C5CC(O[C@@H]6O[C@H](CO)[C@@H](O[C@@H]7O[C@H](CO)[C@@H](O)[C@H](O)[C@H]7O)[C@H](O)[C@H]6O[C@@H]6O[C@@H](C)[C@H](O)[C@@H](O)[C@H]6O)CCC5(C)C4CCC3(C)C2C1C)CO[C@@H]1O[C@H](CO)[C@@H](O)[C@H](O)[C@H]1O (stereo not given in full),Potency,[1],inactive
same,outcome,[2],inactive
same,Potency,[3],inactive
same,Potency,[4],inactive
same,"activity change, negative = inhibition",[5],1.02% [at 11.6 µM] (inactive)
same,"activity, negative = inhibition",[6],4.58% [at 11.6 µM] (inactive)
same,"activity change, negative = cytotoxicity",Es-2,5.5% [at 11.6 µM] (inactive)
same,"activity change, negative = cytotoxicity",HeLa,-13.3% [at 11.6 µM] (inactive)
same,"activity change, negative = cytotoxicity",Hek293T,1.54% [at 11.6 µM] (inactive)
same,"activity change, negative = cytotoxicity",JEG-3,-6.68% [at 11.6 µM] (inactive)
same,"activity change, negative = cytotoxicity",OV90,-1.03% [at 11.6 µM] (inactive)
same,"activity change, negative = cytotoxicity",Tov-21-G,-1.21% [at 11.6 µM] (inactive)
same,"activity change, negative = cytotoxicity",Tov112D,7.99% [at 11.6 µM] (inactive)
N#C[C@@H]1C[C@@H]2C[C@@H]2N1C(=O)[C@@H](N)C12CC3CC(CC(O)(C3)C1)C2,Potency,[1],inactive
same,outcome,[2],inactive
same,Potency,[7],inactive
same,Potency,[8],inactive
same,Potency,[3],inactive
same,Potency,[4],inactive
same,Potency,[5],inactive
same,Potency,[6],inactive
same,Z-AUC,[9],-0.557 (inactive)
same,Z-AUC,[9]; [12],0.593
same,Z-AUC,[9]; measured here: PEO4 Z-AUC,-0.565
same,Potency,Es-2,inactive
same,Potency,HeLa,inactive
same,Potency,Hek293T,inactive
same,Potency,JEG-3,inactive
same,Potency,OV90,inactive
same,Potency,Tov-21-G,inactive
same,Potency,Tov112D,inactive
CCOC(=O)CCC(=O)O[C@H]1[C@H](O[C@@H]2[C@@H](C)[C@H](O[C@H]3C[C@@](C)(OC)[C@@H](O)[C@H](C)O3)[C@@H](C)C(=O)O[C@H](CC)[C@@](C)(O)[C@H](O)[C@@H](C)C(=O)[C@H](C)CC2(C)O)O[C@H](C)C[C@@H]1N(C)C (stereo not given in full),Potency,[1],inactive
same,outcome,[2],inactive
same,Potency,[7],inactive
same,Potency,[8],inactive
same,Potency,[3],inactive
same,Potency,[4],inactive
same,Potency,[5],inactive
same,Potency,[6],inactive
same,Potency,[10],inactive
same,Potency,Es-2,inactive
same,Potency,HeLa,inactive
same,Potency,Hek293T,inactive
same,Potency,JEG-3,inactive
same,Potency,OV90,inactive
same,Potency,Tov-21-G,inactive
same,Potency,Tov112D,inactive
C=C1C(=O)O[C@@H]2C[C@@H](C)[C@]34C[C@]5(C(=O)O[C@H]6CC(C)=C([C@H](C)CCCO)[C@H](OC(=O)C(C)CC)[C@H]65)[C@@H](C(C)=C3C[C@@H]12)[C@H]4OC(C)=O (stereo not given in full),Potency,[11],5.44 µM (active)
same,Potency,[1],inactive
same,Potency,[7],2.16 µM (active)
same,Potency,[8],1.53 µM (active)
same,Potency,[3],inactive
same,Potency,[4],inactive
same,Potency,[5],inactive
same,Potency,[6],inactive
same,Potency,[10],inactive
same,Potency,Es-2,inactive
same,Potency,HeLa,inactive
same,Potency,JEG-3,inactive
same,Potency,OV90,inactive
same,Potency,Tov112D,inactive
COc1ccc(-c2c(C)c(C(=O)NN3CCCCC3)nn2-c2ccc(Cl)cc2Cl)cc1,Potency,[1],inactive
same,Potency,[5],inactive
same,Potency,[6],inactive
same,Potency,[10],inactive
same,Potency,Es-2,inactive
same,Potency,HeLa,inactive
same,Potency,Hek293T,inactive
same,Potency,OV90,inactive
same,Potency,Tov-21-G,inactive
same,Potency,Tov112D,inactive
COc1ccc(NS(=O)(=O)c2sc3ccc(Cl)cc3c2C)cc1N1CCNCC1,Potency,[1],inactive
same,outcome,[2],inactive
same,Potency,[7],20.5 µM (active)
same,Potency,[8],12.9 µM (active)
same,Potency,[3],inactive
same,Potency,[4],inactive
same,Potency,[5],inactive
same,Potency,[6],inactive
same,Potency,[10],inactive
same,Potency,Es-2,inactive
same,Potency,HeLa,inactive
same,Potency,Hek293T,inactive
same,Potency,JEG-3,inactive
same,Potency,OV90,inactive
same,Potency,Tov-21-G,inactive
same,Potency,Tov112D,inactive
CN([C@H]1c2cc(OCCCC(F)(F)F)ccc2OC(C)(C)[C@@H]1O)S(C)(=O)=O,Potency,[1],inactive
same,Potency,[5],inactive
same,Potency,[6],inactive
same,Potency,[10],inactive
same,Potency,Es-2,inactive
same,Potency,HeLa,inactive
same,Potency,Hek293T,inactive
same,Potency,JEG-3,inactive
same,Potency,OV90,inactive
same,Potency,Tov-21-G,inactive
same,Potency,Tov112D,inactive
CN(C)CCCCCCNC(=O)c1cccc(-c2cc(O)c3ncccc3c2)c1,Potency,[11],8.2 µM (active)
same,Potency,[1],inactive
same,Potency,[7],11.5 µM (active)
same,Potency,[8],7.28 µM (active)
same,Potency,[3],inactive
same,Potency,[4],inactive
same,Potency,[5],inactive
same,Potency,[6],inactive
same,Potency,HeLa,inactive
same,Potency,JEG-3,inactive
same,Potency,OV90,inactive
C[C@@H]1CCNC(=O)c2cc3ccc(C(=O)Nc4nc5ccccc5n4CCCN(C)C)cc3n21,Potency,[1],inactive
same,outcome,[2],inactive
same,Potency,[7],16.3 µM (active)
same,Potency,[8],14.8 µM (active)
same,Potency,[3],inactive
same,Potency,[4],inactive
same,Potency,[5],inactive
same,Potency,[6],inactive
same,Potency,[10],inactive
same,Z-AUC,[9],-0.825 (inactive)
same,Z-AUC,[9]; [12],-0.925
same,Z-AUC,[9]; measured here: PEO4 Z-AUC,-1.11
same,Potency,Es-2,inactive
same,Potency,HeLa,inactive
same,Potency,Hek293T,inactive
N#Cc1ccc2c(c1)CCN(CCC1CCC(NC(=O)c3ccnc4ccccc34)CC1)C2 (stereo not given),Potency,[1],inactive
same,Potency,[5],inactive
same,Potency,[6],inactive
same,Potency,Es-2,inactive
same,Potency,HeLa,inactive
same,Potency,Hek293T,inactive
same,Potency,JEG-3,inactive
same,Potency,Tov-21-G,inactive
same,Potency,Tov112D,inactive
COc1cccc(NC[C@@H](O)Cn2c3ccc(Br)cc3c3cc(Br)ccc32)c1,Potency,[11],23.1 µM (active)
same,outcome,[2],inactive
same,Potency,[3],inactive
same,Potency,[4],inactive
same,Potency,[5],inactive
same,Potency,[6],inactive
same,Potency,Es-2,inactive
same,Potency,Hek293T,inactive
same,Potency,JEG-3,inactive
same,Potency,Tov112D,inactive
O=C(Nc1ncc(SCCN2CCCC2)s1)C1(c2ccc(S(=O)(=O)C3CC3)cc2)CC1C1CCCCC1 (stereo not given),Potency,[1],inactive
same,outcome,[2],inactive
same,Potency,[7],16.3 µM (active)
same,Potency,[8],12.9 µM (active)
same,Potency,[3],inactive
same,Potency,[4],inactive
same,Potency,[5],inactive
same,Potency,[6],inactive
same,Potency,[10],inactive
same,Potency,Es-2,inactive
same,Potency,HeLa,inactive
same,Potency,Hek293T,inactive
same,Potency,JEG-3,inactive
same,Potency,OV90,inactive
same,Potency,Tov-21-G,inactive
same,Potency,Tov112D,inactive
COC(=O)/C=C/C(=O)N(O)CCCCNCc1ccc(COC(=O)Nc2cccc3ccccc23)cc1,Potency,[1],inactive
same,outcome,[2],inactive
same,Potency,[7],9.34 µM (active)
same,Potency,[3],inactive
same,Potency,[4],inactive
same,Potency,[5],inactive
same,Potency,[6],inactive
same,Potency,[10],inactive
same,Z-AUC,[9],0.336 (inactive)
same,Z-AUC,[9]; [12],0.0181
same,Z-AUC,[9]; measured here: PEO4 Z-AUC,0.131
same,Potency,HeLa,inactive
same,Potency,JEG-3,inactive
same,Potency,OV90,inactive
same,Potency,Tov-21-G,inactive
same,Potency,Tov112D,inactive
